About 7,900 targets were measured; listed, in parts, are those with a hit and a random draw of the rest. About 0.6% of all pairs of compound and target were hits.
What was measured:
Assay in all cases: log2 fold change, soluble protein after heating vs DMSO (PISA); higher = thermal stabilisation; K562 cells, 10 uM, 30 min; active = over 0.2 and 3.5 SD of the protein, either way, in both replicates (recomputed)
[1] = compound: CC1=C(C=C(C=C1)NC(=O)C2=CC(=CC=C2)C(C)(C)C#N)NC3=CC4=C(C=C3)N=CN(C4=O)C
Outline: (§1)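 Quantification of soluble protein used TMTpro 16plex LC-MS/MS, with channel sums equalised. Samples were the supernatant after 21,000xg for 90 min of pooled aliquots from K562 cells (2×10^6 cells/mL) treated with 10 μM compound for 30 min, heated for 3 min over 48°C-58°C, and extracted in PBS with 0.5% NP-40 at 4°C. Values, from duplicates, describe thermal stability against control samples on a log2 fold-change scale.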

[2] = compound: CC1=C(C=C(C=C1)NC(=O)C2=CC(=CC=C2)N(C)C)NC(=O)C3=CC=C(C=C3)O
Outline: as §1

[3] = compound: CC1=CC=C(C=C1)SC2=C3C=C(SC3=CN=C2)C(=O)N
Outline: as §1

[4] = compound: CC1=NC(=CC=C1)C2=C(N=C(N2)C(C)(C)C)C3=CC4=NC=CN=C4C=C3
Outline: as §1

Nexturastat A = compound: CCCCN(Cc1ccc(C(=O)NO)cc1)C(=O)Nc1ccccc1 [Nexturastat A]
Outline: as §1

vemurafenib = compound: CCCS(=O)(=O)Nc1ccc(F)c(C(=O)c2c[nH]c3ncc(-c4ccc(Cl)cc4)cc23)c1F [vemurafenib]
Outline: as §1

[5] = compound: CCCS(=O)(=O)Nc1ccc(F)c(C(=O)c2c[nH]c3ncc(Cl)cc23)c1F
Outline: as §1

[6] = compound: CCCc1cc(C)[nH]c(=O)c1CNC(=O)c1cc(-c2ccnc(N3CCN(C)CC3)c2)cc2c1cnn2C(C)C
Outline: as §1

givinostat = compound: CCN(CC)Cc1ccc2cc(COC(=O)Nc3ccc(C(=O)NO)cc3)ccc2c1 [givinostat]
Outline: as §1

barasertib = compound: CCN(CCCOc1ccc2c(Nc3cc(CC(=O)Nc4cccc(F)c4)[nH]n3)ncnc2c1)CCOP(=O)(O)O [barasertib]
Outline: as §1

Measured: log2 fold change

IPO11 isoform 2 (UniProt Q9UI26)
Chain of UniProt Q9UI26 (Q9UI26 whole entry, looked up): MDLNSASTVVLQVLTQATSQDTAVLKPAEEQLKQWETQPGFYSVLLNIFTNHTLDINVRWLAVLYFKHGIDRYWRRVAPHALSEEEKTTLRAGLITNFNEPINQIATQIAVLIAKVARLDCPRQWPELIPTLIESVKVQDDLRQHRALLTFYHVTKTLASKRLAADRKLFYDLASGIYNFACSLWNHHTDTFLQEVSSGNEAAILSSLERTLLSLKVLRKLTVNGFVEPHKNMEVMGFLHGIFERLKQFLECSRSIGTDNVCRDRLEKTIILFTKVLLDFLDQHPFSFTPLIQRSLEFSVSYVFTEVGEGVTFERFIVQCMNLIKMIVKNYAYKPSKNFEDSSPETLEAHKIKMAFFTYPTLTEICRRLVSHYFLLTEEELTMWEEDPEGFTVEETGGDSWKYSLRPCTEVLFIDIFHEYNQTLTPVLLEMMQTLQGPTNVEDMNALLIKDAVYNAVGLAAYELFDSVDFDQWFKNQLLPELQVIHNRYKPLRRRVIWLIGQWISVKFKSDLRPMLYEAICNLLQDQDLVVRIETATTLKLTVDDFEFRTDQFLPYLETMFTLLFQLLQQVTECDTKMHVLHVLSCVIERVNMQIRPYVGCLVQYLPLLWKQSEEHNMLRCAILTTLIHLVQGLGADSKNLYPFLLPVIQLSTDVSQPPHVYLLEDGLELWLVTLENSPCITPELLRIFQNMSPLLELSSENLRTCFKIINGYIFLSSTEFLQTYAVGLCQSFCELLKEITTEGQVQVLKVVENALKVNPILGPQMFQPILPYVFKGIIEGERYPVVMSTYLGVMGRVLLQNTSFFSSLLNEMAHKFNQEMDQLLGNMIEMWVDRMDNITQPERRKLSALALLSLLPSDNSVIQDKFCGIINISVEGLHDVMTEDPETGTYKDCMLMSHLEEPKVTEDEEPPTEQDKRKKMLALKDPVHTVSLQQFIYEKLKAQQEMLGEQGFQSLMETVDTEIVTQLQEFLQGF
inactive: [1] 0.028 | [2] 0.004 | [3] 0.024 | [4] 0.047 | Nexturastat A -0.002 | vemurafenib 0.052 | [5] 0.082 | [6] -0.031 | givinostat -0.031 | barasertib 0.014

LPGAT1 (UniProt Q92604)
Chain of UniProt Q92604 (Q92604 whole entry, looked up): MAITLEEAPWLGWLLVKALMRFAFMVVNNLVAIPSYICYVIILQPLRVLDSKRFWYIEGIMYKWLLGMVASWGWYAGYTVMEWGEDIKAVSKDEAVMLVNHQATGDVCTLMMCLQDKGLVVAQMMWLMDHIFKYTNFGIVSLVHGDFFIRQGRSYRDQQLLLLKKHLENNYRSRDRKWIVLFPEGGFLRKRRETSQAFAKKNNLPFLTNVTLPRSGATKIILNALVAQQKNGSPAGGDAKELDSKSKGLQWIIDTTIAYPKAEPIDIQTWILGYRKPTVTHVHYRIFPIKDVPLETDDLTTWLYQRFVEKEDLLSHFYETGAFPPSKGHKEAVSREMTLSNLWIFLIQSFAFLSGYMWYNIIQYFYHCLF
inactive: [1] -0.077 | [2] 0 | [3] 0.034 | [4] 0.077 | Nexturastat A 0.036 | vemurafenib 0.018 | [5] 0.086 | [6] -0.033 | givinostat 0.064 | barasertib 0.068

INTS7 (UniProt Q9NVH2)
Chain of UniProt Q9NVH2 (Q9NVH2 whole entry, looked up): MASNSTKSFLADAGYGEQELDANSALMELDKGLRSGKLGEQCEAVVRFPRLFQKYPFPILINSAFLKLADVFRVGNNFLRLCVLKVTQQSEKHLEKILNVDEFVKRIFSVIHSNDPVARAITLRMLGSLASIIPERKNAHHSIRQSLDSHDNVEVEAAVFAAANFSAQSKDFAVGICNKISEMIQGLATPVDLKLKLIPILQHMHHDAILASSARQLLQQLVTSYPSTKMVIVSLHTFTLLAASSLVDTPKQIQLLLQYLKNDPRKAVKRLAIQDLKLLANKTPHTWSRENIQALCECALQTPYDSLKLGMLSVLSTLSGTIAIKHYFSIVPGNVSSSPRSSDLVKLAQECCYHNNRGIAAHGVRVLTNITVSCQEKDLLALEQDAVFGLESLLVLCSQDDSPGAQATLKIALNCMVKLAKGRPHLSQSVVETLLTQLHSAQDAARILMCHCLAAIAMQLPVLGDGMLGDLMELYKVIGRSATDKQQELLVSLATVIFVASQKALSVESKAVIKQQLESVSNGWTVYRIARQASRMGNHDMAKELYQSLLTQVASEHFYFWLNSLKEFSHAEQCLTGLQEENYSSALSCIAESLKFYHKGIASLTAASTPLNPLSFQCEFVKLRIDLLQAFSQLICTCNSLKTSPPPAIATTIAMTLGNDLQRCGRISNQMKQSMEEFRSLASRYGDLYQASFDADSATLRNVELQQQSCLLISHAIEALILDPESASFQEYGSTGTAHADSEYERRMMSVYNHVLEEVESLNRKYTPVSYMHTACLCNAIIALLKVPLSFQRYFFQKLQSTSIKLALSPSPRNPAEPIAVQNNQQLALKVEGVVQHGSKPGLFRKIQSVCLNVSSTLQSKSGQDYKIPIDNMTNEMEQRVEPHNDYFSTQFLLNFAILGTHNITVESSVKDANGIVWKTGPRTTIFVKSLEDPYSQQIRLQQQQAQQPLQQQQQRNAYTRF
inactive: [1] 0.134 | [2] -0.007 | [3] 0.088 | [4] 0.091 | Nexturastat A -0.001 | vemurafenib 0.039 | [5] 0.018 | [6] 0.027 | givinostat 0.242 | barasertib 0.022

MARCKSL1 (UniProt P49006)
Chain of UniProt P49006 (P49006 whole entry, looked up): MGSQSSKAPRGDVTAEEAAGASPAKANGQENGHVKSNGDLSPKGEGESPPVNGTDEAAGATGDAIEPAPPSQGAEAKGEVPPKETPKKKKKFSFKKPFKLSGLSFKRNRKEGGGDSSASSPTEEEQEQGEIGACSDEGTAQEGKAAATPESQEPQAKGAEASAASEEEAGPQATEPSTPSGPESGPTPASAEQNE
inactive: [1] 0.039 | [2] 0.011 | [3] -0.111 | [4] 0.032 | Nexturastat A -0.127 | vemurafenib 0.005 | [5] -0.125 | [6] 0.005 | givinostat 0.041 | barasertib 0.034

ILF3 isoform 7 (UniProt Q12906)
Chain of UniProt Q12906 (Q12906 whole entry, looked up): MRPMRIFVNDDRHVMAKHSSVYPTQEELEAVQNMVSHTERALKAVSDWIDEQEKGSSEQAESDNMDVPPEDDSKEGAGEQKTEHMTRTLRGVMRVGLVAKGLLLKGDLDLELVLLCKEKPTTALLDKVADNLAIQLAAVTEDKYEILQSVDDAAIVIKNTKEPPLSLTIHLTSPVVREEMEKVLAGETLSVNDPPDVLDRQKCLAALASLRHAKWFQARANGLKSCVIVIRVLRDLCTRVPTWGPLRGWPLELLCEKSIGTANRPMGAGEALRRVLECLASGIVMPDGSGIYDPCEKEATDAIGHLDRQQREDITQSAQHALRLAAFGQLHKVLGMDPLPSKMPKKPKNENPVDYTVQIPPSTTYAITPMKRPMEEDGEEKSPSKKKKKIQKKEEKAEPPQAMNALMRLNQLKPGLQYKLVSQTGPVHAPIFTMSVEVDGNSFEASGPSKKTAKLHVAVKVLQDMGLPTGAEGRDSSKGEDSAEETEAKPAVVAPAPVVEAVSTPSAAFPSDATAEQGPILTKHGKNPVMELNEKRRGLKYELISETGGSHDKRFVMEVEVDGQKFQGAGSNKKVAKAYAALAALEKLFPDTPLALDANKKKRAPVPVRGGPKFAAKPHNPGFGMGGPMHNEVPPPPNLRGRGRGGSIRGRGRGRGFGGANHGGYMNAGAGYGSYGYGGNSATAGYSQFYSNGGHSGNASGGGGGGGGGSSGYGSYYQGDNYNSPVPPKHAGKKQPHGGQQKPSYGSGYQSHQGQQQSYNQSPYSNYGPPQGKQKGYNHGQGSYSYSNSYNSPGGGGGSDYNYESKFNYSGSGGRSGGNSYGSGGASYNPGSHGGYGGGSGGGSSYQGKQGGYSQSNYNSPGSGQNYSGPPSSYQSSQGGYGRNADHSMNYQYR
inactive: [1] 0.028 | [2] -0.068 | [3] -0.087 | [4] -0.036 | Nexturastat A 0.146 | vemurafenib -0.036 | [5] -0.1 | [6] 0.102 | givinostat -0.017 | barasertib -0.125

MGST3 (UniProt O14880)
Chain of UniProt O14880 (O14880 whole entry, looked up): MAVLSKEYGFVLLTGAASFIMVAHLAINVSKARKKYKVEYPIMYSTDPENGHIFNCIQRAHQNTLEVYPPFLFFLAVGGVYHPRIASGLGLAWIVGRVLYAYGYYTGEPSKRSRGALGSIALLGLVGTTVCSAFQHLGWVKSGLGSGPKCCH
inactive: [1] -0.029 | [2] 0.005 | [3] 0 | [4] -0.049 | Nexturastat A 0.015 | vemurafenib -0.037 | [5] -0.011 | [6] -0.057 | givinostat 0.003 | barasertib 0.003

KMT5A (UniProt Q9NQR1)
inactive: [1] 0.07

MAGOHB (UniProt Q96A72)
inactive: [1] -0.002 | [2] -0.062 | [3] 0.008 | [4] 0.067 | Nexturastat A -0.026 | vemurafenib 0.037 | [5] 0.04 | [6] -0.069 | givinostat 0.003 | barasertib 0.007

LEO1 (UniProt Q8WVC0)
inactive: [1] -0.086 | [2] -0.113 | [3] 0 | [4] -0.075 | Nexturastat A 0.109 | vemurafenib -0.025 | [5] 0.033 | [6] 0.029 | givinostat 0.118 | barasertib 0.032

MAP2K1 (UniProt Q02750)
Chain of UniProt Q02750 (Q02750 whole entry, looked up): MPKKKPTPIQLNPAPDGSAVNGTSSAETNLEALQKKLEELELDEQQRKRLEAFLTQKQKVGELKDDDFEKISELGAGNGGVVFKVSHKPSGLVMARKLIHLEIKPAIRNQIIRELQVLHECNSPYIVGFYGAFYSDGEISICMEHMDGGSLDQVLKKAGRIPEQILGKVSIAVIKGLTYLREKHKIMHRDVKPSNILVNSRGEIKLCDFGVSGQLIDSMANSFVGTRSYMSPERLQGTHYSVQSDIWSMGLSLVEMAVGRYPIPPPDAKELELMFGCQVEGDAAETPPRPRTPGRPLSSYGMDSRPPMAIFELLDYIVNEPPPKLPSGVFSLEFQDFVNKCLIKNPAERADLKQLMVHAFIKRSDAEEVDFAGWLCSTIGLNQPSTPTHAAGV
inactive: [1] -0.013 | [2] 0.001 | [3] 0.029 | [4] 0.049 | Nexturastat A -0.061 | vemurafenib -0.009 | [5] 0.018 | [6] 0.129 | givinostat 0.007 | barasertib 0.005

LPIN1 isoform 7 (UniProt Q14693)
inactive: [1] -0.022 | [2] 0.018 | [3] -0.022 | [4] -0.026 | Nexturastat A -0.023 | vemurafenib -0.004 | [5] 0.015 | [6] 0.029 | givinostat 0.012 | barasertib 0.023

IGFBP4 (UniProt P22692)
Chain of UniProt P22692 (P22692 whole entry, looked up): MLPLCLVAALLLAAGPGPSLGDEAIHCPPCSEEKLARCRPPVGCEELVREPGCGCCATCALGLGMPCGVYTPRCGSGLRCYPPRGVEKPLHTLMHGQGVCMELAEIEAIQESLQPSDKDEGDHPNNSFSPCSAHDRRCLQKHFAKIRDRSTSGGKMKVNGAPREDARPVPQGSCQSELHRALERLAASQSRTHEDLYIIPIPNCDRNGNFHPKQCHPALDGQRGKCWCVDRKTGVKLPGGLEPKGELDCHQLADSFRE
inactive: [1] 0.044 | [2] 0.207 | [3] 0.026 | [4] 0.003 | Nexturastat A 0.019 | vemurafenib 0.084 | [5] -0.08 | [6] -0.193 | givinostat -0.007 | barasertib 0.013

MAD2L1 (UniProt Q13257)
inactive: [1] 0.019 | [2] -0.035 | [3] -0.003 | [4] 0.031 | Nexturastat A -0.103 | vemurafenib 0.028 | [5] 0.031 | [6] -0.129 | givinostat 0.02 | barasertib 0.018

MED17 (UniProt Q9NVC6)
inactive: [1] 0.042 | [2] -0.03 | [3] -0.186 | [4] 0.005 | Nexturastat A 0.052 | vemurafenib 0.071 | [5] -0.168 | [6] 0.025 | givinostat -0.014

KIF13A isoform 4 (UniProt Q9H1H9)
inactive: [1] 0.035

MFN1 (UniProt Q8IWA4)
Chain of UniProt Q8IWA4 (Q8IWA4 whole entry, looked up): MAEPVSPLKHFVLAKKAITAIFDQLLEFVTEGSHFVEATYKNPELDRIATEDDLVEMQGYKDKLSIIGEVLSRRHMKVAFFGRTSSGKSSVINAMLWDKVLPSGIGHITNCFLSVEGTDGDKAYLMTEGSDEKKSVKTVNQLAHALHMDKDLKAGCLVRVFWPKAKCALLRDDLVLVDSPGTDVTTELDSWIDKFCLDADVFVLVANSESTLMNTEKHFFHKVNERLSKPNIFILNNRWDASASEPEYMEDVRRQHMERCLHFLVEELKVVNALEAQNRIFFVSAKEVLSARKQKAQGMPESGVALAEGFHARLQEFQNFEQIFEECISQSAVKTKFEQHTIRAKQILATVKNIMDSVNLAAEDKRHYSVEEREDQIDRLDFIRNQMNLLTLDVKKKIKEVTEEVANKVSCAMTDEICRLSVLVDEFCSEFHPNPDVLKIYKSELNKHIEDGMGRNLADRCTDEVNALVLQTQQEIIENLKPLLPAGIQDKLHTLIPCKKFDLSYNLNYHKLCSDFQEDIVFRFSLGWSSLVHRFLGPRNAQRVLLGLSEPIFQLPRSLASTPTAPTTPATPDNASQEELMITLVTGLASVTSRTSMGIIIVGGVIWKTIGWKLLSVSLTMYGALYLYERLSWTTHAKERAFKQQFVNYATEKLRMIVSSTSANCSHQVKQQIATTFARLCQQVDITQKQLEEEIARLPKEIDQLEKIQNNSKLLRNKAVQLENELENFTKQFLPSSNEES
inactive: [1] -0.007 | [2] 0.035 | [3] 0.039 | [4] -0.04 | Nexturastat A -0.032 | vemurafenib -0.061 | [5] -0.021 | [6] -0.19 | givinostat 0.053 | barasertib 0.016

Source: the supplement of paper PMC10849652
